Screens deposited in PubChem BioAssay by National Center for Advancing Translational Sciences (NCATS).
This is one part of a sample in which hits are shown more often than they occur.
HT1080 IDH1KD tx = kills HT-1080 cells with IDH1 knockdown; Potency, µM (series often up to 46.1 µM), inactives show top-dose activity, negative = toxicity, most hits filed as cytotoxic; 2% of 360,000 active; HT-1080 IDH1 knockdown viability, ATP luminescence, 48 h;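 note: potency is the fitted concentration of half-maximal effect; 0% = DMSO wells and -100% = cell-free medium wells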
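HT-1080-IDH1KD cells (IDH1 knocked down), 750/well in RPMI with 5% FBS, treated with compound 48 h at 37 degrees C. Viability by CellTiter-Glo luminescence, normalised to DMSO and no-cell wells; concentration-response curves classed.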
DT40 TDP1 CPT = growth inhibition of DT40 Tdp1-/-;hTDP1 cells with camptothecin (screen for TDP1 inhibitors) | 12% of 420,000 active | Potency, µM (titrated, usually from 46.2 µM), for inactives: at the highest dose activity change, negative = growth inhibition, actives largely listed as inhibitors | AID 686979 | chicken DT40 Tdp1-/-;hTDP1 cells + 20 nM CPT, ATP luminescence, 48 h; note: potency is the fitted concentration of half-maximal effect; nearly all actives have a fitted effect of over 55% in size
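Cell growth measured by CellTiter-Glo luminescence after a minimum 48 h, 37 C compound exposure with 20 nM CPT in Tdp1-knockout DT40 cells stably expressing hTDP1, seeded 400/well; qHTS titration format.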
ALOX12 inh = blocks human arachidonate 12S-lipoxygenase; P18054; purified 12hLO, xylenol orange hydroperoxide absorbance; Potency, µM (titrated, usually from 108 µM), for the others: at the top dose activity change, negative = inhibition, usual class: inhibitors; 1.1% of 580,000 active; AID 1671190; note: potency is the fitted concentration of half-maximal effect
Target sequence (P18054 whole entry, looked up): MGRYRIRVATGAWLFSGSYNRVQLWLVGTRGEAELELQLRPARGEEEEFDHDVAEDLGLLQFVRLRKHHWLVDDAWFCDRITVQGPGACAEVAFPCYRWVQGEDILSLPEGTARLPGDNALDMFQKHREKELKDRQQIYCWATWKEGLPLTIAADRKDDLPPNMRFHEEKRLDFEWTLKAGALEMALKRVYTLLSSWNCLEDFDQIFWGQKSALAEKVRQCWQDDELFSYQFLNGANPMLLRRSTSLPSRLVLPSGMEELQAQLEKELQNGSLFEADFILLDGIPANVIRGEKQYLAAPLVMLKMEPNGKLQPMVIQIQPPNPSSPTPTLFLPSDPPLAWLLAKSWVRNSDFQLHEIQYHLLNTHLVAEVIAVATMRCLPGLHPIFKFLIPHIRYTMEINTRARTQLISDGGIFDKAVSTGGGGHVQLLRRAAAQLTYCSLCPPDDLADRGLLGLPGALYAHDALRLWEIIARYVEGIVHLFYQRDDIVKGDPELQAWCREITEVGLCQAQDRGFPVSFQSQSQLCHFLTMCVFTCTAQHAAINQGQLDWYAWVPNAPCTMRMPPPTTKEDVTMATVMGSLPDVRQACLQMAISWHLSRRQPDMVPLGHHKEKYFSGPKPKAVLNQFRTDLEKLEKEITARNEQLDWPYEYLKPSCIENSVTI
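Purified human 12hLO (150 nM final) in 25 mM Hepes, 0.01% Triton X-100, pH 7.0 was preincubated 15 min at room temperature with compound. Then 40 uM arachidonic acid was added, 30 min. Hydroperoxide was read by Fe-XO absorbance ratio 573/405 nm.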
HT1080NT lethal = kills 2HG-producing HT-1080-NT fibrosarcoma cells. HT-1080-NT fibrosarcoma viability, CellTiter-Glo ATP luminescence, 48 h. Potency, µM (titrated, usually from 46.1 µM), inactives show at the highest dose activity, negative = less viability, most hits filed as cytotoxic. 1.6% of 360,000 active;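 note: NT is the 2HG producing partner of a matched IDH1 knockdown line; potency is the fitted concentration of half-maximal effect; 0% = DMSO-treated cells and -100% = media-only wells without cells; nearly all actives have a fitted effect of over 55% in size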
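Luminescent CellTiter-Glo readout after 48 hours of compound exposure at 37 degrees C defined viability of HT-1080-NT cells. Activity was normalized to DMSO wells and cell-free media wells; concentration-response curves were fitted and assigned curve classes.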
IL1B secr inh = inhibitors of inflammasome signaling (IL-1 beta secretion). THP-1 LPS/ATP IL-1B secretion, AlphaLISA, 16 h; stronger effect = lower value. activity change, % at 57.5 µM. 4.7% of 360,000 active. AID 743279; in the data active = activity change below about -50%; inconclusive = mostly about -30% to -49%
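THP-1 cells pretreated 1 hr with compounds (up to 57.5 uM final), then stimulated with LPS (250 ng/mL final) plus ATP (1.25 mM final); secreted IL-1B measured by AlphaLISA after 16 hr, decreased signal indicating inhibition.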
DT40 TDP1 no CPT = qHTS for Inhibitors of human tyrosyl-DNA phosphodiesterase 1 (TDP1): qHTS in cells in absence of CPT | Potency, µM (series often up to 46.2 µM), for inactives: at the top dose activity change, negative = growth inhibition, actives largely listed as inhibitors | DT40 Tdp1-/- hTDP1 cells, no CPT, ATP luminescence, 48 h | AID 686978, 2013 | 15% of 420,000 active; note: potency is the fitted concentration of half-maximal effect; nearly all actives have a fitted effect of over 55% in size
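Compound effects on proliferation are scored in DT40 Tdp1-/-;hTDP1 cells in the absence of CPT. ATP levels (CellTiter-Glo luminescence) are recorded after a ≥48 hr, 37 °C incubation.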
Starred values were filed as active, the others as inactive; ? = inconclusive; · = no result given; [ ] = dose if it differs, or a comment. Unless noted, calls come from the whole dose curve; as a rule, active = well fitted curve in the direction sought with a large enough effect; inconclusive = small, poorly fitted or top-dose-only effect, or another doubt; inactive = no such curve, though single readings can be large; an effect the other way counts as inactive or inconclusive. Unless noted, % is set by controls: 0 for no effect and ±100 for the full control effect.

SMILES	HT1080 IDH1KD tx	DT40 TDP1 CPT	ALOX12 inh	HT1080NT lethal	IL1B secr inh	DT40 TDP1 no CPT
O=C(c1ccsc1)N1CCCC2(C1)Nc1cccnc1NC2=NC1CCCC1 (stereo unspecified)	·	·	10.1%	·	·	·
CCC1=NN(C(=O)COc2ccccc2)C(O)(c2ccc(Br)cc2)C1 (stereo unspecified)	-7.3%	?	-11.6%	-20.3%	6.1	20.6µM*
O=C(NCc1cccs1)c1ccc(CSc2nc3ccncc3n2Cc2ccccc2)cc1	·	?	0.1%	·	·	18.4µM*
CC1CCCCC1NC(=O)CSc1ccc2c(c1)OCCCO2 (stereo unspecified)	·	·	-2.8%	·	·	·
CC1SC2(NC1=O)C1CC3CC2CC(O)(C3)C1 (stereo unspecified)	·	·	2.3%	·	·	·
COc1ccc(NC(=O)c2oc3ccc(S(=O)(=O)N4CCCCC4)cc3c2C)cc1	·	?	-15.3%	·	·	?
Cc1[nH]n2c(=O)c3c(nc2c1-c1ccc(Cl)cc1)CCC3	-12.5%	11.6µM*	·	-10.5%	5.3	20.6µM*
CC1(C)CC2CC(C)(CN2Cc2cccc([N+](=O)[O-])c2)C1 (stereo unspecified)	4.9%	-24.7%	?	-0.5%	36.0	1.9%
CCn1nc(C)c(CN(CCOC)C(=O)C2COc3ccccc3C2)c1C (stereo unspecified)	·	·	12.0%	·	·	·
Fc1ccccc1-c1csc(=Nc2cccnc2)n1CCCn1ccnc1	-8.4%	25.9µM*	-2.4%	-1.5%	?	16.4µM*
CCn1c2ccccc2c2cc(/C=N/NC(=O)c3ccc(O)cc3)ccc21	?	23.1µM*	-2.4%	?	-13.8	25.9µM*
Cc1ccc(-n2ncc(C(=O)Nc3ccc4c(c3)OCO4)c2C2CCN(C(=O)OC(C)(C)C)CC2)c(C)c1	·	?	-4.9%	·	·	29.1µM*
Cc1ccc(C)c(N2CCN(C(=O)c3ccccc3Br)CC2)c1	-5.5%	20.6µM*	0.0%	-4.5%	?	16.4µM*
O=C([C@@H]1C[C@@H](Sc2nc3ccccc3[nH]2)CN1Cc1ccc(Cl)cc1)N1CCN(c2ccccc2F)CC1	·	?	3.3%	·	·	20.6µM*
Cc1ccc(-c2cc(C(F)F)n3nc(C)c(Cl)c3n2)cc1C	·	·	-18.9%	·	·	·
Cc1ccsc1C(=O)N(Cc1ccco1)C1CC1	·	·	-1.7%	·	·	·
CCc1cccc(C)c1NC(=O)CCCSc1nc2ccccc2s1	-12.5%	18.4µM*	-12.9%	-12.2%	9.9	16.4µM*
Cc1ccc(S(=O)(=O)NCC(C)O)cc1C (stereo unspecified)	·	·	20.8%	·	·	·
O=C(CSc1cccc[n+]1[O-])N1CCCCCC1	0.9%	-7.0%	-27.6%	23.7%	-9.6	0.5%
COc1ccc(CCNc2oc(Cc3cccc4ccccc34)nc2C#N)cc1OC	-22.7%	?	-23.2%	-22.6%	?	?
CCc1ccc(-c2nc(CSCC(=O)NCc3ccccc3OC)c(C)o2)cc1	·	20.6µM*	-0.3%	·	·	16.4µM*
O=C(Nc1ccn(CCCN2CCC(N3CCOCC3)CC2)c(=O)n1)OCc1ccccc1	1.0%	-16.3%	?	-2.6%	0.0	-9.7%
CN(C(=O)Cn1cc(S(=O)(=O)Cc2ccccc2Cl)c2ccccc21)c1ccccc1	·	20.6µM*	?	·	·	20.6µM*
O=C(NCCSc1c(-c2ccc(Br)cc2)[nH]c2ccccc12)c1ccc(S(=O)(=O)N2CCOCC2)cc1	·	3.66µM*	-17.2%	·	·	4.11µM*
CC(C)N(Cc1nc(-c2ccccc2)no1)C(=O)C1CCCCC1	10.2%	?	7.8%	-4.2%	9.3	?
SMILES	HT1080 IDH1KD tx	DT40 TDP1 CPT	ALOX12 inh	HT1080NT lethal	IL1B secr inh	DT40 TDP1 no CPT
CCCCCCCN1CCC(=O)N([C@H](CO)CC(C)C)CC1	0.7%	?	-18.0%	-12.1%	-1.1	23.1µM*
O=C(Cc1cccc(C(F)(F)F)c1)NC1CCN(Cc2ccccc2)CC1	·	·	-1.1%	·	·	·
COc1ccc(C(=O)NC(=S)Nc2ccc(CN3CCOCC3)cc2)cc1Br	-1.8%	?	?	-8.2%	-1.5	10.3µM*
Cc1cccn2c(=O)c(/C=C(\C#N)c3nc4ccccc4n3C)c(Oc3ccc(Br)cc3)nc12	·	10.3µM*	-23.4%	·	·	6.51µM*
COCCn1nnnc1C(C(C)C)N1CCC(Cc2ccccc2)CC1 (stereo unspecified)	-16.6%	?	?	-14.9%	-21.4	?
Nc1nc(-c2ccccc2)c(N=Nc2cccc3ccccc23)s1	20.6µM*	23.1µM*	-27.0%	?	-25.6	16.4µM*
CC(C)C(=O)NC(=S)N(Cc1ccccc1)Cc1ccccc1	-3.6%	?	-18.1%	-0.7%	-16.6	16.4µM*
O=C(O)c1ccc(COc2ccc(Cl)cc2Cl)cc1	·	·	-1.9%	·	·	·
Cc1ccc(C(=O)c2sc(Nc3ccc(F)cc3)nc2N)c(C)c1	·	13µM*	?	·	·	14.6µM*
CC1CCC(N(CCCN)Cc2ccco2)CC1C (stereo unspecified)	-15.4%	29.1µM*	23.2%	-7.3%	?	20.6µM*
O=C(N/N=C/c1ccc2c(c1)OCO2)c1ccccn1	?	?	2.5%[57.4 µM]	?	-23.8	?
